Hits are enriched below; roughly 4% of the tested compounds scored in any of these assays.
ADAM17 inh = ADAM17 inhibition, QFRET primary screen; P78536; recombinant ADAM17, EDANS/DABCYL FRET peptide cleavage; inhibition, % at 6.95 µM; 370,000 tested, 0.83% active;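 active = inhibition above the mean of compounds lying between control limits plus 3 SD, set per campaign, cut at about 8.5% in these data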;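 note: 0% = DMSO-only wells as the low control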
aDG glyco up = increases alpha dystroglycan glycosylation; Pro5-aDG cells, alpha-DG glycosylation AlphaScreen (IIH6); 0% Pro5, 100% B10-LARGE cell signal; activation, % at 10 µM; 360,000 tested, 0.22% active;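 active = activation of at least 8% versus controls, or a plate z-score of at least 8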;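 note: Pro5 are CHO cells carrying HIG-tagged alpha-DG that lacks glycosylation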
FAS-TE inh = FAS thioesterase (human) inhibition. P49327. recombinant FAS-TE, OMFH fluorogenic substrate, fluorescence endpoint. inhibition, % at 15 µM. 360,000 tested, 0.67% active;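 active = compounds whose normalised, plate-corrected inhibition of enzyme fluorescence in the single-dose primary screen is 50% or more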;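 note: 0% = DMSO with enzyme and 100% = substrate without enzyme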
NR3A LBD binder = NR3A (human) ligand-binding domain modulation; NR3A LBD differential scanning fluorimetry, Tm shift; 0% = protein alone, 100% = glycine-bound protein; Tm shift relative to glycine control, % at 25 µM; 340,000 tested, 2.5% active; AID 1259313;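 active = melting temperature shift of at least 10% of the positive control shift, at one fixed dose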
ADAM10 inh = inhibitors of human ADAM10. O14672. recombinant ADAM10, EDANS/DABCYL FRET peptide cleavage, 3 h. inhibition, % at 7 µM. 370,000 tested, 0.62% active. AID 720582;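 active = inhibition above a per-campaign cutoff equal to the mean of compounds falling between control-based bounds plus 3 SD, cut at about 20% in these data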;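 note: 0% = DMSO wells while the 100% control is not disclosed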
Target sequence (O14672 214-748 limits assumed): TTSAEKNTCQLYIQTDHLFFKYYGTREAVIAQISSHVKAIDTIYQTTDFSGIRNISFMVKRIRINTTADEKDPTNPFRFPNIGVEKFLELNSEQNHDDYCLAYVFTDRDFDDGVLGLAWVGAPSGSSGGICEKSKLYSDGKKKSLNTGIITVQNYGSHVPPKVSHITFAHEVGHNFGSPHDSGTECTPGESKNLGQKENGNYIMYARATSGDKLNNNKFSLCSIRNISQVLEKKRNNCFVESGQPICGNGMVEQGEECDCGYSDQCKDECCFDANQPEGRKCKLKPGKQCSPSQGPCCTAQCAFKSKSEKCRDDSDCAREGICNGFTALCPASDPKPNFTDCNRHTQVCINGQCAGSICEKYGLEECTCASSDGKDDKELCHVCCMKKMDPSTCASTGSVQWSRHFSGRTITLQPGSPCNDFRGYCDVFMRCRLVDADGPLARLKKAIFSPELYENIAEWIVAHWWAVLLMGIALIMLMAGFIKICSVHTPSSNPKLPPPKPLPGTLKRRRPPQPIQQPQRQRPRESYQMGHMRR
The depositor's hits bear a star; i = inactive; . = no result shown.

SMILES	ADAM17 inh	aDG glyco up	FAS-TE inh	NR3A LBD binder	ADAM10 inh
COc1ccc(CCNS(=O)(=O)c2ccc(C3CNC(=O)C3)cc2)cc1OC (configuration not stated)	-3	0	-5	0	-11
O=C(Oc1ccc[nH]c1=O)c1ccccc1	-4	0	-5	.	-6
Nc1nc(Nc2ccc(Cl)cc2)nc2ccccc12	-3	0	7	39*	-20
CS(=O)(=O)N(CC(=O)N/N=C/c1cccc2c1OCCO2)c1ccccc1Br	-36	-1	6	1	-128
OCc1ncc(-c2ccccc2)s1	-2	0	-8	10*	3
NC(=O)C(=O)N/N=C/c1c[nH]c2ccc(Br)cc12	3	0	-5	-6	2
O=C(Nc1ccc(OC(F)(F)F)cc1)Oc1ccccc1N1CCCCC1	-2	0	11	13*	-2
Cc1ccc(-c2nn(-c3ccccc3)cc2/C=C/C(=O)Nc2nccs2)cc1	-4	0	0	24*	-13
COc1cc(Nc2ccccc2Cl)c([N+](=O)[O-])nc1[N+](=O)[O-]	2	0	13	11*	2
O=C(CSc1n[nH]c(-c2ccccc2)n1)c1ccc(O)c(O)c1	-3	0	-10	12*	6
O=C(/C=C/c1ccc2c(c1)OCCCO2)c1ccc2ccccc2c1O	-3	0	18	32*	-20
COc1cccc(CN(C)c2nc(-c3cccs3)nc3ccccc23)c1	-4	1	42	-4	-26
CCNC(=S)N(CCc1ccc(S(N)(=O)=O)cc1)C1CC(=O)N(c2ccccc2)C1=O (configuration not stated)	3	0	-1	-3	3
OC(c1cccc(Cl)c1)c1ncc(-c2ccc(C(F)(F)F)cc2)[nH]1 (configuration not stated)	.	0	14	.	.
CSc1nc(N2CCOCC2)c2c3c(sc2n1)CCCC3	-9	0	15	1	-17
Cc1sc2ncnc(N/N=C/c3cccc(O)c3)c2c1C	0	0	10	13*	1
CN1CCc2c(sc(NC(=O)CS(=O)(=O)c3ccccc3)c2C(N)=O)C1	-12	0	-8	18*	-16
Cc1cc2n(n1)C(c1c[nH]c3ccccc13)Nc1ccccc1-2 (configuration not stated)	.	0	-3	32*	.
CC(=O)Nc1ccc(NC(=O)CN2CCN(c3cccc(C(F)(F)F)c3)CC2)cc1	.	0	0	-1	.
O=C(c1cc(S(=O)(=O)N2CCCCC2)ccc1Cl)N1CCOCC1	-1	0	-4	1	-3
CC1CC(C)CN(CCCNC(=O)c2ccc3c(SCC(=O)O)c4c(nc3c2)CCC4)C1 (configuration not stated)	-5	0	-7	-1	-4
CCOc1ccc(NC(=O)CC2C(=O)N(C)C(=S)N2Cc2ccc3c(c2)OCO3)cc1 (configuration not stated)	6	2	30	12*	17
Cc1c(C(=O)OCc2nc3scc(-c4ccccc4)c3c(=O)[nH]2)cccc1[N+](=O)[O-]	0	0	12	2	2
CNC(=O)c1cc(S(=O)(=O)Nc2ccc(C)cc2C)ccc1C	1	0	0	14*	-3
Cc1noc(NS(=O)(=O)c2ccc(NC(=O)Nc3ccc(Cl)c(Cl)c3)cc2)c1C	1	0	12	36*	-1
SMILES	ADAM17 inh	aDG glyco up	FAS-TE inh	NR3A LBD binder	ADAM10 inh
Cc1cccc(OCC(=O)N2CCN(C(=O)Cc3ccccc3)CC2)c1	0	0	-2	-2	8
O=C(NCCc1ccccc1)N1CCCC(CNS(=O)(=O)Cc2ccccc2)C1 (configuration not stated)	4	0	-6	2	1
CC1(C(=O)NS(=O)(=O)c2ccc(Cl)cc2)CCN1C(=O)Cc1cc(F)ccc1F (configuration not stated)	-3	0	-4	.	-8
CC(=O)C1=C(C)NC(SCC(N)=O)=C(C#N)C1c1cccnc1 (configuration not stated)	-2	0	-6	1	-9
Cc1cccc(C)c1NC(=O)COC(=O)CCc1c[nH]c2ccccc12	-1	0	-1	0	-12
CSc1ccc(CN(C)C(=O)C(Cc2ccccc2)NC(=O)c2ccccc2)cc1 (configuration not stated)	-2	0	13	14*	10
COc1ccc(CNC(=O)c2cccc(S(=O)(=O)N3CCN(C)CC3)c2)cc1	-4	0	-6	1	-7
Cc1ccc(-c2nnn(CC(=O)N(Cc3ccco3)C(C(=O)NC(C)(C)C)c3ccc(C)o3)n2)o1 (configuration not stated)	0	0	14	-5	7
Cc1ccc(C)c(N2CCN(CC3CCCCC3)CC2)c1	-7	0	5	2	-1
Cc1nc2c(cnn2-c2ccccc2)c(=O)n1/N=C/c1ccccc1	0	0	17	3	10
CC1CCCCC12NC(=O)N(Cc1cc(=O)n3ccsc3n1)C2=O (configuration not stated)	-12	0	-7	0	-5
Cc1cc2nc(-c3ccc(SCC(=O)Nc4ccc5c(c4)OCCO5)nc3)[nH]c2cc1C	-32	1	-13	15*	-108
CCN(CC)CCCN(Cc1cc2cc3c(cc2[nH]c1=O)OCO3)C(=S)NCCOC	-308	0	-4	0	i
COc1cc(/C=C(\C#N)C(=O)NCC2CCCO2)ccc1O (configuration not stated)	-1	0	-8	0	-7
COc1ccc2nc3ccccc3[n+]([O-])c2c1	-140	0	-23	2	i
O=C(NCCc1ccncc1)Nc1ccccc1	2	0	-4	0	-4
O=C(Nc1ccccc1Cl)c1ccccc1Oc1ccc(C(F)(F)F)cc1[N+](=O)[O-]	4	0	26	12*	14
O=C(NCc1cccc(F)c1)c1ccc(N2C(=O)Cn3c(cc4sccc43)C2=O)cc1	-5	0	4	17*	-6
CCn1c(=S)sc2c(=O)n(CC(=O)Nc3cccc(Cl)c3)c(C)nc21	4	0	33	33*	12
Clc1cccc(/C=N/Nc2ncnc3ccccc23)c1	-62	0	13	14*	-187
CCCC(=O)Nc1nc2ccc(NC(=O)c3ccc(Br)o3)cc2s1	7	0	7	18*	4
COc1ccc(NC(=O)c2cccc(S(=O)(=O)Nc3ccc(Br)cc3)c2)cn1	5	1	22	22*	13
CC(=O)Nc1ccc(NC(=O)c2ccc(NS(=O)(=O)c3cccc4cccnc34)cc2)cc1	4	0	-2	19*	3
CCc1nnc(NC(=O)CSc2ccc(-c3nc4ccccc4[nH]3)cn2)s1	-27	0	0	19*	-76
O=C(Nc1ccc(O)cc1)c1ccc(NC(=O)c2cccs2)cc1	2	0	-2	28*	-13
Cc1ccc(-c2nc3ccc([N+](=O)[O-])cc3[nH]2)cc1	0	0	20	25*	6
O=C(NC(=S)Nc1nc(-c2ccccc2)cs1)c1cncc(Br)c1	3	0	0	31*	1
